One experiment addresses Albumin (Bos taurus) (UniProt P02769). Briefly: bovine serum albumin binders on microarray, profiling panel, artefact control for SMM control protein annotation, biochemical, small-molecule microarray, Alexa647 label, 635/667 nm fluorescence (AID 1118).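 Note: score merges 667 nm emission intensity and signal-to-noise per printed compound spot.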 Particulars: BSA-A647 binding, fluorescence 635 nm, higher = more signal.
Experiment [1] in a line: small-molecule microarray binders of probe aXIP, primary screen, biochemical, NeuroSMM set, 635/667 nm fluorescence (AID 1119).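 Note: probe is the protein aXip251-270 applied at 1 µg/mL to compound-printed slides; binding of probe to printed compounds measured as 667 nm fluorescence plus signal to noise.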 The note with it: higher = more signal, called active from +8 up or from −8 down.
Experiment [2] can be described thus: small-molecule binders of probe aNOTCH3, primary screen, biochemical, small-molecule microarray, 635/667 nm fluorescence (AID 1120).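 Note: probe is a biotin-tagged antibody raised against NOTCH3 rather than NOTCH3 protein; score merges spot fluorescence near 667 nm with spot signal to noise.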 Particulars: higher = more signal.
Experiment [3] is described as follows: small-molecule binders of probe aNOTCH2, primary screen, biochemical, small-molecule microarray, 635/667 nm fluorescence (AID 1121).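 Note: score merges feature fluorescence read at 667 nm with its signal to noise.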 Particulars: higher = more signal.
The target of experiment [4] is Carbonic anhydrase 2 (Homo sapiens) (UniProt P00918). Briefly: CAII small-molecule binders, profiling panel, biochemical, small-molecule microarray, Alexa647-labelled CAII (AID 1122). Particulars: CAII-A647 binding fluorescence, higher = more signal.
Experiment [5] in a line: COS7 lysate on small-molecule microarray, probe aHis, 635 nm (AID 1123).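 Note: z-score combines 667nm fluorescence intensity with signal-to-noise per printed compound spot.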 Particulars: COS7 cell lysate, fluorescence, higher = more signal.
Experiment [6] is described as follows: compound binding in COS7 lysate, probe aLAP1, primary screen, cell lysate, small-molecule microarray (AID 1124).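 Note: lysate comes from COS7 cells expressing LAP1 and is applied at 0.3 µg/mL; score merges spot fluorescence near 667 nm with signal-to-noise over triplicate slides.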 Particulars: probe aLAP1, fluorescence, higher = more signal.
The test system of another experiment is Sam68 (KHDRBS1). Briefly: Sam68 small-molecule binders, primary screen, biochemical, small-molecule microarray, 635 nm fluorescence (AID 1125).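 Note: score merges 667 nm channel intensity with signal to noise over triplicate slides.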 The note with it: small-molecule microarray binding, higher = more signal.
Experiment [7] has as its system Chordin-like protein 2 (CHRDL2). As to the kind of experiment: CHRDL2 small-molecule binders, primary screen, biochemical, small-molecule microarray, 635 nm fluorescence (AID 1126).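 Note: printed compound slides probed with Chrdl2 protein at 4 µg/mL for 1 h at 4 C; score merges 667 nm emission intensity with signal to noise over three replicate slides.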 Particulars: small-molecule microarray binding, fluorescence 635 nm; higher = more signal.
The target in experiment [8] is Concanavalin-A (Canavalia ensiformis) (UniProt P02866). As to the kind of experiment: ConA small-molecule binders, primary screen, artefact control for SMM control protein annotation, biochemical, small-molecule microarray, Alexa647 label, 635 nm (AID 1127).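 Note: z combines 667 nm emission intensity with signal-to-noise across three replicate slides.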 The note with it: ConA-A647 binding fluorescence, higher = more signal.
Concanavalin-A (Canavalia ensiformis), sequence (P02866 whole entry, looked up): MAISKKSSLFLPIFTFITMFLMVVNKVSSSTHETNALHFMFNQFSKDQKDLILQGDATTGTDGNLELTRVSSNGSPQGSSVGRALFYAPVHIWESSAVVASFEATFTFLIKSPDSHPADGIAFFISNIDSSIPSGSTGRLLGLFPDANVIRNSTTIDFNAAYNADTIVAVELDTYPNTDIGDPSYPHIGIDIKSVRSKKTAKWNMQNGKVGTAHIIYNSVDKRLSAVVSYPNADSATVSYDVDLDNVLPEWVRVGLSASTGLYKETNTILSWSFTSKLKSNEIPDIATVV
The nature of experiment [9]: anti-His antibody binders, primary screen, artefact control for SMM control protein annotation, biochemical, small-molecule microarray, 635 nm fluorescence (AID 1128).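 Note: score merges feature fluorescence with signal-to-noise for each printed compound spot.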 The note with it: anti-His Alexa647 antibody binding, higher = more signal.
Experiment [10] concerns Human papillomavirus type 1a E7 protein (residues 1-88). Briefly: HPV1a E7 small-molecule binders, primary screen, biochemical, small-molecule microarray, residues 1-88, 635 nm (AID 1129). The note with it: small-molecule microarray binding, fluorescence 635 nm; higher = more signal.
The target of experiment [11] is Focal adhesion kinase 1 (Homo sapiens) (UniProt Q05397). Briefly: small-molecule microarray binders of FAK, primary screen, biochemical, 635/667 nm fluorescence, BSA, DTT (AID 1130).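 Note: composite of spot emission at 667 nm and signal to noise over triplicate slides.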 The note with it: PTK2 binding, 635 nm fluorescence, higher = more signal.
Focal adhesion kinase 1 (Homo sapiens), sequence (Q05397 whole entry, looked up): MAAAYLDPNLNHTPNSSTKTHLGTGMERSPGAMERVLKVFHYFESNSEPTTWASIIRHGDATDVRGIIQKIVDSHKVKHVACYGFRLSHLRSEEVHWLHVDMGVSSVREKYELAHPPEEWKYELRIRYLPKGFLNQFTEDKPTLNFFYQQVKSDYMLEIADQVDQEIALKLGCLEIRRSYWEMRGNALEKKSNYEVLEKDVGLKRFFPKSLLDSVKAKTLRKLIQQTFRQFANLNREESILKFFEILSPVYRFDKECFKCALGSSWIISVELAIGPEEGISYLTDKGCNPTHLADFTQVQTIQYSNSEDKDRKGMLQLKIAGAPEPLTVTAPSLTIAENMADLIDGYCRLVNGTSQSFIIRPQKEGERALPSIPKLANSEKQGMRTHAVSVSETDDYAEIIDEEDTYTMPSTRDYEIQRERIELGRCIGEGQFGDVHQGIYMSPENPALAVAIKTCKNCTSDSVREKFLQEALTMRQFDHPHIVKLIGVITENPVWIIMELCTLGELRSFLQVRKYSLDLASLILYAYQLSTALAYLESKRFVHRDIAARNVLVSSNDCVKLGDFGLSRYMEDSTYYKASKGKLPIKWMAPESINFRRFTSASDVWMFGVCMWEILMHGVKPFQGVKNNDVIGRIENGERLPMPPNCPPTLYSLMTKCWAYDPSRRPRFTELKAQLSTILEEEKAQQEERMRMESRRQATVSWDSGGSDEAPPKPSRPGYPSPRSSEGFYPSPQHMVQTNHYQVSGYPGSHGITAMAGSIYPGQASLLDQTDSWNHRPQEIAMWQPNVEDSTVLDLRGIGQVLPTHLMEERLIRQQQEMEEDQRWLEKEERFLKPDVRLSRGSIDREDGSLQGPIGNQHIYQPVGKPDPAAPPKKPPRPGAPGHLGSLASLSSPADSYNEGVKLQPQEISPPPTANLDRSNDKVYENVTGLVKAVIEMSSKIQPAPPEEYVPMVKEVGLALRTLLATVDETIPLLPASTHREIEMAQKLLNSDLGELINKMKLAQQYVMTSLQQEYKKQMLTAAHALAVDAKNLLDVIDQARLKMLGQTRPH
Experiment [12] has as its system Fibrinogen (Alexa647-labelled). Briefly: fibrinogen binders on compound microarrays, profiling panel, artefact control for SMM control-protein annotation, biochemical, small-molecule microarray, 635/667 nm fluorescence (AID 1131).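 Note: z-score merges 667 nm fluorescence with per-spot signal-to-noise over triplicate slides.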 Particulars: fibrinogen-A647 binding fluorescence, higher = more signal.
Experiment [13] deals with Follistatin (Homo sapiens) (UniProt P19883). As to the kind of experiment: follistatin binders on small-molecule microarrays, primary screen, biochemical, small-molecule microarray, 635/667 nm fluorescence (AID 1132). Particulars: FST binding, 635 nm fluorescence, higher = more signal.
Follistatin (Homo sapiens), sequence (P19883 whole entry, looked up): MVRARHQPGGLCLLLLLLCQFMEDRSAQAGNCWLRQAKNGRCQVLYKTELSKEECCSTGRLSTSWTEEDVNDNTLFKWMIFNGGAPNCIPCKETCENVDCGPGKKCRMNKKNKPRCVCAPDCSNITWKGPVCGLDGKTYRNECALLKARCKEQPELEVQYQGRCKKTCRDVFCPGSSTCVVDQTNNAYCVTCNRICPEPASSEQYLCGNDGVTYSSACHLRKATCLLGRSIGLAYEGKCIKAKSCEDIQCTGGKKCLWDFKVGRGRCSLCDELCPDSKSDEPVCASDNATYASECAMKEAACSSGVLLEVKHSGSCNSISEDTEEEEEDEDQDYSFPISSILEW
Experiment [14] has as its target Fibroblast growth factor 2 (Homo sapiens) (UniProt P09038). Briefly: FGF2 binders on small-molecule microarrays, primary screen, biochemical, small-molecule microarray, 635/667 nm fluorescence (AID 1133). Particulars: small-molecule microarray binding, FGF2, fluorescence 635/667; higher = more signal.
A short description of experiment [15]: mitochondrial membrane potential change in A549 cells, profiling panel, cell-based, JC-1 fluorescence, basal, 24 h, 100 nL (AID 1138).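 Note: A549 lung adenocarcinoma cells under basal conditions with no added stimulus; test concentration not given here.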 Particulars: higher = more signal.
The test system of a further experiment is Lefty1. Briefly: Lefty1 binders on small-molecule microarrays, primary screen, biochemical, small-molecule microarray, 635/667 nm fluorescence (AID 1139). The note with it: small-molecule microarray binding, fluorescence 635/667; higher = more signal.
Experiment [16] concerns wheat germ agglutinin (Triticum aestivum), Alexa647-labelled. Briefly: wheat germ agglutinin binders on compound microarrays, profiling panel, artefact control for SMM control-protein annotation, biochemical, small-molecule microarray, 635/667 nm fluorescence (AID 1140).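 Note: score merges 667 nm feature emission with signal to noise over triplicate slides.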 Particulars: WGA-A647 binding, 635 nm fluorescence, higher = more signal.
Experiment [17] has as its target Luciferin 4-monooxygenase (Photinus pyralis) (UniProt P08659). Briefly: firefly luciferase enzyme inhibitors, primary screen, biochemical, luminescence, purified enzyme, 2006 set (AID 1141).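 Note: cell-free assay with purified firefly luciferase at 100 ng per well in PBS; test concentration not given here.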 The note with it: SteadyGlo luminescence, 30 min, higher = more signal, called active from +8 up or from −8 down.

Calls of active or inactive are those of the source.

Fibroblast growth factor 2 (Homo sapiens), sequence (P09038 whole entry, looked up): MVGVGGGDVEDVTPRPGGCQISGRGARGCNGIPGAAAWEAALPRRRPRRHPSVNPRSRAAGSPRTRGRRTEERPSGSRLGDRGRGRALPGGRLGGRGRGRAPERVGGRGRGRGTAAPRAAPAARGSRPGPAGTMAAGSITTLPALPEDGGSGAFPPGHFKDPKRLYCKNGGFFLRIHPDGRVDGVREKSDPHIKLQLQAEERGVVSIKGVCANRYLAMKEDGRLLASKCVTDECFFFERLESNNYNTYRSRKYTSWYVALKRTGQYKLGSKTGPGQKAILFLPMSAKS
Luciferin 4-monooxygenase (Photinus pyralis), sequence (P08659 whole entry, looked up): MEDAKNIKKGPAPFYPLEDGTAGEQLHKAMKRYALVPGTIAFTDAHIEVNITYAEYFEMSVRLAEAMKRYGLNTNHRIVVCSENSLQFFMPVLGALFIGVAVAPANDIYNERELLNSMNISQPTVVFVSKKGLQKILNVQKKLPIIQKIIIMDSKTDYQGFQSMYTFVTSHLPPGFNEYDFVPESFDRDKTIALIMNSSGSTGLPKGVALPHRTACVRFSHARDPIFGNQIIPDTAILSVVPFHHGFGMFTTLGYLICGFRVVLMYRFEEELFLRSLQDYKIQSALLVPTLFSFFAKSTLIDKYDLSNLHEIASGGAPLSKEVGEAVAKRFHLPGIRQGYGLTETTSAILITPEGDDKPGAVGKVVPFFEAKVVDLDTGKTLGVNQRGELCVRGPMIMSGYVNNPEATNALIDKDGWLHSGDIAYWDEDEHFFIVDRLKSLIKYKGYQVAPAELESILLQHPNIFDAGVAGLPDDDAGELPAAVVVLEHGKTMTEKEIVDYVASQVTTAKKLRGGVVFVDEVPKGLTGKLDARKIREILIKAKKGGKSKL
Albumin (Bos taurus), sequence (P02769 whole entry, looked up): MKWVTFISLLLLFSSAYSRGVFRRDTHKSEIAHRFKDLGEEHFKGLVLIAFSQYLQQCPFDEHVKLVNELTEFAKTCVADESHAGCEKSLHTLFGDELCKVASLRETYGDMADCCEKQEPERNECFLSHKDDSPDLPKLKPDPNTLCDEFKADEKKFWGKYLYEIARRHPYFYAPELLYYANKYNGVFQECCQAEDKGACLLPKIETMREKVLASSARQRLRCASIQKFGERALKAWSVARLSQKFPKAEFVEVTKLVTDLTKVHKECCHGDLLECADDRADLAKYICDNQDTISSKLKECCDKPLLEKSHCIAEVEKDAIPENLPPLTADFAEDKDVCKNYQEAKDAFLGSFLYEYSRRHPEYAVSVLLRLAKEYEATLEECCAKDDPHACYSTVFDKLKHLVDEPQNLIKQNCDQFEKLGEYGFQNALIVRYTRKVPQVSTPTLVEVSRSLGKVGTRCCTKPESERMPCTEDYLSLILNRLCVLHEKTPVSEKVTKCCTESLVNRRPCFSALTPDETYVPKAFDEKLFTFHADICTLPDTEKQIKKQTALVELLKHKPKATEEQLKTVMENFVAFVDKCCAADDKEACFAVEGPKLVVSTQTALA

`O=C1O[C@@H](c2ccccc2)[C@@H](c2ccccc2)N2[C@@H](c3ccc(OCCO)cc3)[C@]3(C(=O)Nc4ccc(C#CC5(O)CCCCCC5)cc43)[C@@H](C(=O)NC[C@H](O)c3ccccc3)[C@H]12`: the composite z-score amounted to 0.879 with Albumin (Bos taurus); 0.158 in experiment [2]; 0.0278 in experiment [3]; 0.695 in [4]; 1.56 in experiment [5]; 2.16 in [6]. Moreover, the composite z-score with Sam68 (KHDRBS1) amounted to 1.32; in [7] it was 0.127; in experiment [8] it was 1.17; in [9], 2.14; in experiment [10], 1.08; in experiment [11] it was 0.745. Further, the composite z-score in experiment [12] worked out at 0.407; in experiment [13], 1.23; in [14], 0.505; in the experiment with Lefty1, 0.783; in experiment [16], 1.09. Besides, the composite Z-score in experiment [1] is -0.363 (inactive). The values for the z-score in experiment [15] and in [17] were -0.482 and -1.77 (inactive), respectively.
With `C=C(/C(=C/C[C@H](OC(C)=O)c1cccc(OCCO)c1)c1cc(C(=O)OC)ccc1OC)C(C)C`, the composite z-score with Albumin (Bos taurus) is 0.103; in experiment [2], -0.0918; in experiment [3], -0.126; in [4], 0.38; in experiment [5], 0.866; in experiment [6], 0.172. Besides, the composite z-score was 0.177 in the experiment on Sam68 (KHDRBS1); -0.767 in experiment [7]; -0.319 in [8]; -0.604 in experiment [9]; -0.389 in [10]; 0.445 in experiment [11]. Besides, the composite z-score in experiment [12] was -0.624; in [13], -0.288; in experiment [14], -0.0132; in the experiment on Lefty1 it was -0.0603; in experiment [16] it was -0.907. Besides, the composite Z-score in [1] was 0.307 (inactive). The z-score is 3.18 in experiment [15] and -1.84 (inactive) in experiment [17].
Turning to `COCCOC(=O)N1C(=O)[C@@]2(c3cc(C#CCCO)ccc31)[C@H](c1ccccc1OCCO)N1[C@H](c3ccccc3)[C@H](c3ccccc3)OC(=O)[C@H]1[C@@H]2C(=O)NC[C@H](O)c1ccccc1`, the composite z-score with Albumin (Bos taurus) was 0.25; in [2] it was -0.0197; in experiment [3], -0.0753; in [4], 0.204; in experiment [5] it was 2.15; in experiment [6], 0.35. Moreover, the composite z-score in the experiment on Sam68 (KHDRBS1) stood at 1.31; in [7], 0.524; in experiment [8], 0.859; in experiment [9], 2.02; in experiment [10] it was 0.907; in [11] it was 1.07. The composite z-score in [12] is 0.756; in [13], 1.5; in [14], 1.7; with Lefty1 it was 1.61; in [16] it was 1.01. In addition, the composite Z-score in experiment [1] was 0.0022 (inactive). The figures for the z-score in experiment [15] and in experiment [17] were 0.891 and -1.74 (inactive), respectively.
In the case of `[N-]=[N+]=NCc1ccccc1C[C@@]1(C(=O)NCc2ccccc2)N=C(c2ccc(OCCCO)cc2)O[C@@H]1c1ccccc1`, the composite z-score with Albumin (Bos taurus) was 0.825; in [2] it was 0.0562; in experiment [3], -0.0389; in [4], 0.28; in experiment [5] it was 0.86; in [6] it was -0.401. Further, the composite z-score in the experiment with Sam68 (KHDRBS1) is 0.474; in experiment [7], -1.01; in experiment [8], 0.266; in [9], 1.87; in experiment [10] it was 1.13; in experiment [11], 0.621. Also, the composite z-score in experiment [12] is 0.483; in experiment [13] it was 0.327; in experiment [14], -0.165; in the experiment on Lefty1, -0.698; in experiment [16], 1. Further, the composite Z-score in [1] is 0.109 (inactive). Moreover, the z-score in experiment [15] was 1.79; in experiment [17], -1.15 (inactive).

The record behind these values is PubChem BioAssay.
